We go through 29 molecules from PubChem BioAssay (NCATS).

Each structure is given as a SMILES string. Results filed as inconclusive are left out. The source made the active and inactive calls. Unless noted, calls come from the whole dose curve; as a rule, active = well fitted curve in either direction with a large enough effect (not every such curve was filed as active); inconclusive = small, poorly fitted or top-dose-only effect, or another doubt; inactive = flat fitted curve, though single readings scatter.

For assay [1], the target named is Mitogen-activated protein kinase 10 (Mus musculus) (UniProt Q61831). The experiment in a line: JNK3 AlphaScreen Assay (AID 530).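 Note: kinase came from lysate of stimulated human HepG2 cells; signal reports phosphorylation of biotinylated GST-cJun 1-79 at Ser73 with 10 µM ATP; % is set by controls: 0 for no effect and ±100 for the full control effect.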 The method, boiled down: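 Pre-activated (IL-1β/TNFα) JNK3 in HepG2 lysates phosphorylates biotin-GST-cJun(1-79), 10 uM ATP; anti-phospho-cJun(Ser73) AlphaScreen read at room temperature, pH 7.6 Tris buffer. Compounds pre-incubated 15 min as titrations.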
A general note: Alpha assays give light when donor and acceptor beads are brought close together.

Assay [2] has as its target Cytochrome P450 3A4 (Homo sapiens) (UniProt P08684). The experiment in a line: qHTS Assay for Inhibitors and Substrates of Cytochrome P450 3A4 (AID 884; active = well fitted curve in the direction sought with a large enough effect; an effect the other way counts as inactive or inconclusive; note: nearly all actives have a fitted effect of over 50% in size; note: potency is the fitted concentration of half-maximal effect; for activity change, negative = inhibition: % is set by controls: 0 for no effect and ±100 for the full control effect). The method in brief:
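20 nM human CYP3A4 with 25 uM Luciferin-PPXE (at KM) in 200 mM KPO4, preincubated 10 min with compound; NADPH regeneration started a 60 min RT reaction. Luciferin detected by luminescence, normalized to 57 uM ketoconazole as full inhibition.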
(In general: Quantitative high-throughput screening tests each substance at several concentrations.)

A short description of assay [3]: Cell Viability - BJ (AID 421; calls by dose curve;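 note: potency is the fitted concentration of half-maximal effect; cells exposed to compound for 40 hours at 37 °C before readout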). The note with it: BJ fibroblast viability, qHTS. The method, boiled down:
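Normal human BJ foreskin fibroblasts, 1500/well in complete medium, treated 40 hr at 37 °C. Cellular ATP by CellTiter-Glo luminescence; normalized to DMSO and 100 uM tamoxifen, AC50 from Hill fit.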

A short description of assay [4]: Cell Viability - MRC5 (AID 434; calls by dose curve;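 note: potency is the fitted concentration of half-maximal effect; potency reflects cytotoxicity seen as loss of intracellular ATP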). The note with it: MRC5 lung fibroblast viability, qHTS. The method in brief:
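MRC5 normal human lung fibroblasts, 1500 cells/well, exposed to compound for 40 hr at 37 C. Cellular ATP was read by CellTiter-Glo luminescence; data normalized to DMSO and 100 uM tamoxifen, with AC50 from Hill fits.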

The nature of assay [5]: Cell Viability - N2a (AID 540; active = well fitted curve in the direction sought with a large enough effect; an effect the other way counts as inactive or inconclusive;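 note: plate controls were DMSO alone for no effect and tamoxifen control for full effect; nearly all actives have a fitted effect of over 45% in size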). As to conditions: N2a mouse neuroblastoma cell viability; activity change, negative = cytotoxicity: at 92.2 µM (top of the series). The method, boiled down:
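Luminescent ATP signal (CellTiter-Glo, 20 min at room temperature) served as the viability read-out after N2a cells were treated with compounds for 40 hours at 37 °C. Concentration-response data were fitted to the Hill equation for AC50.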

Assay [6] in a line: Cellular Toxicity (caspase-3) HepG2 (AID 654; active = well fitted curve in the direction sought with a large enough effect; an effect the other way counts as inactive or inconclusive;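 note: cells exposed to compound for 16 hours before reading; 0% = DMSO alone and 100% = caspase signal from 100 µM tamoxifen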). The method in brief:
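Cells plated 5 hr at 37 °C, compound added, incubated 16 hr at 37 °C. Caspase-Glo 3/7 reagent followed, 20 min at room temperature, then luminescence read. Activation scored as signal increase; AC50 from Hill fit.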

Assay [7] is described as follows: Cellular Toxicity (caspase-3) BJ (AID 658; active = well fitted curve in the direction sought with a large enough effect; an effect the other way counts as inactive or inconclusive;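 note: 0% = DMSO basal and 100% = 10 µM staurosporine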). The method in brief: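 BJ human foreskin fibroblasts, 1000 cells/well, treated 16 hours at 37 °C in complete medium; caspase 3/7 activity by Caspase-Glo luminescence after 1 hr at room temperature. Normalized to DMSO and 10 uM staurosporine; AC50 from Hill fits.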
A short description of assay [8]: Cellular Toxicity (caspase-3) MRC-5 (AID 659; active = well fitted curve in the direction sought with a large enough effect; an effect the other way counts as inactive or inconclusive;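 note: 0% = DMSO basal and 100% = 10 µM staurosporine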). The method, boiled down:
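MRC-5 human normal lung fibroblasts, 1500 cells/well, treated 16 h at 37 °C in complete medium. Caspase 3/7 measured by Caspase-Glo luminescence after 1 h at room temperature. Normalized to DMSO and 10 uM staurosporine; AC50 from Hill fit.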

Assay [9] is described as follows: Cellular Toxicity (caspase-3) Hek293 (AID 664; active = well fitted curve in the direction sought with a large enough effect; an effect the other way counts as inactive or inconclusive;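 note: cells exposed to compound for 16 h at 37 °C before readout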). The note with it: HEK293 caspase-3 activation, DMSO = 0%, 100 µM tamoxifen = 100%; at 92.2 µM (top of the series). The method in brief:
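Cells plated, 5 hr at 37 °C; compounds added; 16 hr at 37 °C; Caspase-Glo 3/7 reagent, 20 min RT; luminescence read. Activation expressed relative to DMSO and 100 uM tamoxifen, AC50 by Hill model.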

The nature of assay [10]: Cellular Toxicity (caspase-3) N2a (AID 665; active = well fitted curve in the direction sought with a large enough effect; an effect the other way counts as inactive or inconclusive;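 note: compound exposure lasted 16 h at 37 °C before readout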). The method, boiled down:
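N2a cells, 1500/well, 5 h settle at 37 °C; cpd 16 h, 37 °C; Caspase-Glo 3/7, 1 h RT; luminescence. Norm: DMSO = 0, 10 uM staurosporine = 100%. AC50, Hill fit.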

The nature of assay [11]: Cellular Toxicity (caspase-3) NIH 3T3 (AID 666; active = well fitted curve in the direction sought with a large enough effect; an effect the other way counts as inactive or inconclusive;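 note: caspase signal read after 16 h compound exposure; 0% = DMSO basal and 100% = 100 µM tamoxifen stimulation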). The method in brief:
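Luminescence from aminoluciferin released by caspase-3/7 cleavage of a peptide substrate served as read-out. Mouse fibroblast NIH 3T3 cells were exposed to compounds over a concentration range for 16 hours, and AC50 values came from standard Hill modelling.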

The nature of assay [12]: MultiTox-Fluor Cytotoxicity Assay - LYMP1-001 - Dead Cells (AID 946; active = well fitted curve in the direction sought with a large enough effect; an effect the other way counts as inactive or inconclusive;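 note: 0% = DMSO and 100% = tetraoctylammonium bromide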). The method in brief:
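LYMP1-001 lymphoblastoid cells (2500/well) treated 16 h at 37 C. Dead-cell protease cleavage of bis-AAF-R110 read at Ex/Em 485/520. Normalized to DMSO and 15 uM tetraoctylammonium bromide; AC50 from Hill fits.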

Assay [13] can be described thus: MultiTox-Fluor Cytotoxicity Assay - LYMP1-002 - Live Cells (AID 955; active = well fitted curve in the direction sought with a large enough effect; an effect the other way counts as inactive or inconclusive; note: % is set by controls: 0 for no effect and ±100 for the full control effect). The method, boiled down:
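Read-out is live-cell protease activity (cell-permeant GF-AFC substrate, fluorescence Ex/Em=405/510), where a decrease indicates acute toxicity. Human lymphoblastoid cells were treated 16 hours at 37 C in a concentration series, and AC50 values came from standard Hill modelling.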

A short description of assay [14]: MultiTox-Fluor Cytotoxicity Assay - LYMP1-003 - Dead Cells (AID 961; active = well fitted curve in the direction sought with a large enough effect; an effect the other way counts as inactive or inconclusive;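 note: 0% = DMSO and 100% = tetraoctylammonium bromide; nearly all actives have a fitted effect of over 70% in size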). The method in brief: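 LYMP1-003 human lymphoblastoid cells (2500/well) exposed to compound 16 h at 37 C in complete medium; dead-cell protease read with bis-AAF-R110 fluorescence (Ex/Em 485/520) after 60 min at room temperature. Normalized to DMSO and 15 uM tetraoctylammonium bromide; AC50 from Hill fit.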

Assay [15] is described as follows: MultiTox-Fluor Cytotoxicity Assay - LYMP1-003 - Live Cells (AID 962; active = well fitted curve in the direction sought with a large enough effect; an effect the other way counts as inactive or inconclusive;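 note: 0% = DMSO only and full loss = 92 µM tetraoctylammonium bromide; cytotoxic hits lower the live-cell protease signal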). The method, boiled down: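 qHTS, 1536-well; 2500 cells/well LYMP1-003; 5 hr 37 C settle; cpd 16 hr 37 C; MultiTox-Fluor reagent 60 min RT; live-cell protease fluor. 405/510; Hill-fit AC50; tetraoctylammonium bromide pos. ctrl.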
A short description of assay [16]: Cell Viability - LYMP2-026 (AID 989; active = well fitted curve in the direction sought with a large enough effect; an effect the other way counts as inactive or inconclusive;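 note: cells exposed to compound for 24 h at 37 °C; % is set by controls: 0 for no effect and ±100 for the full control effect; nearly all actives have a fitted effect of over 50% in size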). The method, boiled down: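 Luminescent ATP signal (CellTiter-Glo, 30 min room temperature) measures viable lymphoblastoid cells after 24 hr compound treatment at 37 C. Decreased ATP reflects acute toxicity; AC50 values come from Hill-equation modeling.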
Assay [17] can be described thus: Cell Viability - LYMP1-002 - Assay at 24 hr (AID 993; active = well fitted curve in the direction sought with a large enough effect; an effect the other way counts as inactive or inconclusive; note: % is set by controls: 0 for no effect and ±100 for the full control effect). The method in brief:
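Cells plated 2500/well, 5 hr 37 C; compounds added, 24 hr 37 C; CellTiter-Glo added, 30 min RT; luminescence read. Tetraoctylammonium bromide positive control. Hill-equation AC50.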

Assay [18] can be described thus: qHTS assay for small molecule agonists of retinoid X receptor alpha signaling (AID 588544). As to conditions: HEK293T RXRa-UAS-bla, beta-lactamase reporter, 18 h; 530 nm emission.
The target in assay [19] is Peroxisome proliferator-activated receptor alpha (Homo sapiens) (UniProt Q07869). The experiment in a line: qHTS assay for small molecule agonists of the peroxisome proliferator-activated receptor alpha (PPARalpha) signaling pathway (AID 651778; active = well fitted curve in the direction sought with a large enough effect; an effect the other way counts as inactive or inconclusive; note: % of control where 0% means no effect). The note with it: PathHunter PPARalpha complementation, chemiluminescence, 6 h; stronger effect = higher value. The method in brief:
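Enzyme-fragment complementation assay in which ligand-bound PPARalpha translocates and forms an active enzyme that generates chemiluminescence. Cells were plated overnight, exposed to compound for 6 hr at 37 C, and then given detection reagent for 60 min at room temperature.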

A short description of assay [20]: qHTS assay for cell viability of the p53RE-bla HCT-116 cell line (AID 743292; active = well fitted curve in the direction sought with a large enough effect; an effect the other way counts as inactive or inconclusive; note: % is set by controls: 0 for no effect and ±100 for the full control effect; nearly all actives have a fitted effect of over 55% in size). The method, boiled down:
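CellSensor p53RE-bla HCT-116 cells (4,000/well) pre-incubated 5 h at 37 C, then exposed to compounds in DMSO for 16 h at 37 C. Viability read as ATP content by CellTiter-Glo luminescence after 30 min at room temperature.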

Sequence of Cytochrome P450 3A4 (Homo sapiens) (P08684 whole entry, looked up): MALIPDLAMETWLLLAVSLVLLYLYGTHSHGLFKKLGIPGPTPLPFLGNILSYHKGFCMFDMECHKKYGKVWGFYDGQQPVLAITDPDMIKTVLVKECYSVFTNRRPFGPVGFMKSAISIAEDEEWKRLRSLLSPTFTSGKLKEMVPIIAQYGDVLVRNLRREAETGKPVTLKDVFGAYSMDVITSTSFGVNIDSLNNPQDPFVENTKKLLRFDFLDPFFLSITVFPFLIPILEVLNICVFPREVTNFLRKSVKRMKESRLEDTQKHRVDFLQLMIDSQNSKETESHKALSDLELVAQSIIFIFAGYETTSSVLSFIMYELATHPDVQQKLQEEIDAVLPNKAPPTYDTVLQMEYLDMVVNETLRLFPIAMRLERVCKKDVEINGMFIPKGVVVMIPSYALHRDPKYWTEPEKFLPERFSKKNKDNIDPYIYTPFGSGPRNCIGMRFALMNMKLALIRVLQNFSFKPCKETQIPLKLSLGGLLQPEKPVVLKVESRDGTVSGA
Sequence of Peroxisome proliferator-activated receptor alpha (Homo sapiens) (Q07869 whole entry, looked up, the tested form may be a part): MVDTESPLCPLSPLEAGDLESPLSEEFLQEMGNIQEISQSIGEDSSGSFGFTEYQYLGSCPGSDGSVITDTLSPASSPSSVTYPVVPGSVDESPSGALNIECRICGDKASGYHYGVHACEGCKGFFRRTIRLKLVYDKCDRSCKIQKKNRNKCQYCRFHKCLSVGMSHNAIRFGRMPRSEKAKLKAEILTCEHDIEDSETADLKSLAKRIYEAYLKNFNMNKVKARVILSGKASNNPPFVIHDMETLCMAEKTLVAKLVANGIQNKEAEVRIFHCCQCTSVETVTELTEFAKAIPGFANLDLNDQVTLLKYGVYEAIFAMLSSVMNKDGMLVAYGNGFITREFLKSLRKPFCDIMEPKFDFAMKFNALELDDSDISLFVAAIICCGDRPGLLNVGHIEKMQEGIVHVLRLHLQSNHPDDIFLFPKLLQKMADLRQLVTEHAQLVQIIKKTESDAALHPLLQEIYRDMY

Take `O=C(O)[C@H]1CCN1`: the Potency result in assay [1] and in [2] was “inactive” each time. As to `COc1ccc2c3c1O[C@@H]1C(=O)CC[C@@]4(O)[C@@H](C2)N(CC2CC2)CC[C@]314`, the Potency result in [1] was “inactive”. Regarding `C[N+]1(C)C2CC(OC(=O)C(CO)c3ccccc3)CC1[C@@H]1O[C@H]21` (some centres undefined), the Potency entry in assay [1] is “inactive”. Regarding `N[C@H](Cc1ccc(N(CCCl)CCCl)cc1)C(=O)O`, the Potency entry in assay [1] is “inactive”. As for `C[C@@]12CC[C@H]3[C@@H](CC[C@@H]4C[C@H](O)CC[C@]43C)[C@H]1CC[C@H]2O`, the Potency result in assay [1] was “inactive”. `CC(C)[C@@]1(NC(=O)[C@@H]2C=C3c4cccc5[nH]cc(c45)C[C@@H]3N(C)C2)O[C@]2(O)[C@H]3CCCN3C(=O)[C@H](Cc3ccccc3)N2C1=O`: in [1], the Potency result is “inactive”.

Take `c1ccc2c(c1)Sc1ccccc1N2C[C@H]1CN2CCC1CC2`: the activity change, negative = inhibition in assay [1] is 3.89% [at 11.4 µM] (inactive).

For the molecule `O=C(Nc1cc[c]([Sb](=[O])([OH])[OH])cc1)c1ccccc1`, the activity change, negative = inhibition in assay [1] was -0.0598% [at 11.4 µM] (inactive). With `[N-]=[N+]=CC(=O)CC[C@H](N)C(=O)O`, the activity change, negative = inhibition in [1] is 31.7% [at 11.4 µM] (inactive). Same read-out and setting: to `O=[As](O)(O)c1ccc2nc3cc([As](=O)(O)O)ccc3nc2c1` belongs -2.18% [at 11.4 µM] (inactive). For `CC(=O)[C@@H]1CC[C@H]2[C@H]3CC[C@H]4C[C@@H](O)CC[C@]4(C)[C@@H]3CC[C@]12C`, in assay [1], the Potency entry is “inactive”. The same measure, in the same setting: to `CC(C)[C@@]1(NC(=O)[C@H]2C[C@H]3c4cccc5[nH]cc(c45)C[C@@H]3N(C)C2)O[C@]2(O)[C@H]3CCCN3C(=O)[C@H](Cc3ccccc3)N2C1=O` belongs “inactive”. With `O[C@H](CN1CC1)[C@@H](O)CN1CC1`, in assay [1], the activity change, negative = inhibition is 2.9% [at 11.4 µM] (inactive). For `c1ccc(CCN2CCCCCC2)nc1`, in assay [1], the activity change, negative = inhibition was 4.35% [at 11.4 µM] (inactive).

Turning to `CCN(CC)c1ncnc2c1ncn2[C@@H]1O[C@@H](COP(=O)(O)OP(=O)(O)C(Br)(Br)P(=O)(O)O)[C@H](O)[C@@H]1O`, in assay [1], the Potency entry is “inactive”.

With `C[C@@]12CC[C@H]3[C@@H](CCC4=C(O)C(=O)CC[C@]43C)[C@H]1CCC2=O`, the Potency entry in assay [1] is “inactive”.

Turning to `C[C@@H]1Cc2cc3c(cc2C(c2ccc(N)cc2)=NN1)OCO3`, the Potency in assay [2] is 2.51 µM (active). `CCn1cnc2c(Nc3cccc(Cl)c3)nc(N[C@@H]3CCCC[C@H]3N)nc21`: the Potency entry in assay [1] was “inactive”. In the case of `C[C@@H](O)CN(CCN(C[C@@H](C)O)C[C@@H](C)O)C[C@@H](C)O.O=[N+]([O-])O.[Cu]`, in assay [1], the activity change, negative = inhibition is -3.67% [at 11.4 µM] (inactive).

Consider `CCCN1CC[C@@H]2c3cc(O)ccc3CC[C@H]21`, for which the Potency result in assay [1] was “inactive”. Take `C[C@@H]1O[C@H]1P(=O)(O)O`: the Potency result in assay [1] was “inactive”. Consider `CC(=O)OCC1=C(C(=O)[O-])N2C(=O)[C@@H](NC(=O)CCC[C@@H](N)C(=O)[O-])[C@@H]2SC1.[Zn+2]`, for which the Potency entry in assay [1] was “inactive”. Still for that read-out and setting: next, `CN1C[C@@H](CS(=O)(=O)N(C)C)C[C@H]2c3cccc4c3c(cn4C)C[C@@H]21`: “inactive”. For `C#CCN[C@@H](C)Cc1ccccc1`, the Potency result in assay [1] and in assay [2] was “inactive” throughout.

For the molecule `C=CCN1CC[C@]23c4c5ccc(O)c4O[C@@H]2/C(=N/NC(=O)c2ccccc2)CC[C@@]3(O)[C@H]1C5`, the Potency entry in assay [1] is “inactive”.

Take `N[C@H](Cn1oc(=O)[nH]c1=O)C(=O)O`: in [1], the Potency result was “inactive”. The same measure, in the same setting: next, `Nc1ncnc2c1ncn2[C@@H]1O[C@@H](COP(=O)(O)CP(=O)(O)OP(=O)(O)O)[C@H](O)[C@@H]1O`: “inactive”.

`Nc1cccc(Cl)c1`: the Potency in [3] and in [4] was > 92 µM (inactive) each time. The Potency result in assay [5], in [11], in assay [2], in assay [14], in assay [16] and in [17] was “inactive” in each case. For the same molecule, in assay [20], the Potency result is “inactive”. In addition, the result in assay [6], in assay [7], in [8], in assay [10], in assay [12] and in assay [13] was inactive. The molecule was classed as inactive in assay [15]. The caspase-3 activation in assay [9] is 5.51% (inactive). Moreover, the values for the max response in [18] and in [19] were 4.67% and 0.632% (inactive), respectively.

Turning to `CC(=O)c1c(O)c(C)c(O)c(Cc2c(O)c3c(c(C(=O)/C=C\c4ccccc4)c2O)OC(C)(C)C=C3)c1O`, the Potency in assay [2] is 6.31 µM (active).
